Measurements as given in PubChem BioAssay AID2158 (National Center for Advancing Translational Sciences (NCATS), 2009).
Values joined by “and” are separate entries in the source; they are usually repeats but may differ in a detail not shown here. Identical values can stand only once. Results filed as inconclusive are left out. Unmarked numbers belong to inactive results. Active and inactive are the calls of the source. Calls follow the shape of the dose curve; as a rule, active = well fitted inhibition curve with a large enough effect; inconclusive = small, poorly fitted or top-dose-only effect; inactive = no such curve, though single readings can be large or run the other way.
Also: nearly all actives have a fitted effect of over 40% in size.
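For activity change, negative = inhibition in this document: plate controls were uninhibited enzyme control for no effect and buffer wells lacking enzyme for full effect.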
Potency is read from the fitted curve at half-maximal effect.

These compounds were tested against Cruzipain (Trypanosoma cruzi) (UniProt P25779) (assay: Confirmation qHTS Assay for Inhibitors of Cruzain). Conditions: purified cruzain, Z-FR-AMC fluorescence, 0.01% Triton.
Sequence of Cruzipain (Trypanosoma cruzi) (P25779 123-467 limits assumed): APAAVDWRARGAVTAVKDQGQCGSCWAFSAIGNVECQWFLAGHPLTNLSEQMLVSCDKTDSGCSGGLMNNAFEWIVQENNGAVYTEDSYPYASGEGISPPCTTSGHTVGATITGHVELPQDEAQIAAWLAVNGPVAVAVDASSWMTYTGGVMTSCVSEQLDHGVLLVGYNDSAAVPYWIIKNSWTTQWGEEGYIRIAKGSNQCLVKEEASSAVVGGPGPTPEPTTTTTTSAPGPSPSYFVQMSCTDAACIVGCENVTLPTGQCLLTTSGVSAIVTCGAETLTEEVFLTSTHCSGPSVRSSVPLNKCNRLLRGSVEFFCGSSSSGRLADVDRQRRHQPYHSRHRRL
Procedure: Cruzain is a cysteine protease from the tropical parasite Trypanosoma cruzi. This assay protocol is a follow-up and confirmation of related AID 1478 (qHTS Assay for Promiscuous and Specific Inhibitors of Cruzain -- with detergent). Cruzain was assayed by the use of fluorogenic coumarin-based substrate Z-FR-AMC: proteolytic cleavage releases AMC, whose fluorescence is measured at 360 nm excitation and 450 nm emission. Purified cruzain was supplied by the labs of Prof. James McKerrow and Brian Shoichet, UC San Francisco. This assay had 0.01% Triton X-100 concentration. See following references for additional details: Jadhav A, et al. J Med Chem. 2010 Jan 14;53(1):37-51. Mott BT, et al. J Med Chem. 2010 Jan 14;53(1):52-60. Assay Provider: Shoichet, Brian; University of California, San Fancisco Screening Center PI: Austin, C.P. Screening Center: NIH Chemical Genomics Center [NCGC]
Buffer: 100 mM Sodium Acetate, pH 5.5, 5 mM DTT, Triton X-100 concentration: 0.01%. Reagents/Controls: Buffer in columns 3 and 4 as negative control (no enzyme). Substrate solution: 2 uM final concentration of Z-FR-AMC (catalog number I-1160, Bachem) dispensed throughout the plate. Enzyme: 1.5 nM Cruzain final concentration in columns 1, 2, 5-48. Column 1 is neutral (100% activity). Column 2 contained titration of covalent inhibitor K11777, starting concentration 1 mM, then 1:2 dilution in duplicate). Assay Steps: Three uL of enzyme or buffer were dispensed to 1536-well Greiner black solid bottom plates. Compounds and controls (23 nL) were transferred via Kalypsys PinTool. The plates were incubated for 15 min at room temperature, and then 1 uL of substrate solution was added to start the reaction. The plates were immediately transferred to and read 4 times every 30 seconds for 2 min on ViewLux High-throughput CCD imager (Perkin-Elmer) using 360 nm excitation and 450 nm emission fluorescence protocol. The fluorescence intensity difference between the third and the first time points (time lapse of 60 seconds) was used to compute reaction progress.
For `CC(C)(C)OC(=O)Cc1nnc(-c2cc3ccccc3[nH]2)o1`, the activity change, negative = inhibition was 0.423%. With `CCOC(=O)N1CCC(=C2c3ccc(Cl)cc3CCc3cccnc32)CC1` the activity change, negative = inhibition was -13.4%. With `NC(=S)N/N=C/c1ccc(-c2cc(Cl)ccc2Cl)o1` the Potency was 2 µM (active). With `COc1cc(NC(=O)C(OC(=O)CNC(=O)c2ccccc2)c2ccccc2)cc(C(F)(F)F)c1` (stereo not given) the Potency was 31.6 µM (active). For `N#Cc1nc(Nc2cc(F)cc(F)c2)nc(Nc2cc(F)cc(F)c2)n1`, the Potency was 0.0794 µM (active). With `O=C(CNC(=O)c1ccccc1)NCC(=O)OCC(=O)c1cccc2ccccc12` the activity change, negative = inhibition was -13.9%. `O=C(COC(=O)CNC(=O)C1CCCCC1)Nc1ccccc1Cl` was tested, and the Potency was 3.98 µM (active). For `CCNc1nc(C#N)nc(Nc2ccccc2)n1`, the Potency was 0.708 µM (active). In the case of `Cc1cccc(OCCCn2c(CCNC(=O)C3CCCCC3)nc3ccccc32)c1`, the Potency is reported as 794 nM (active) and 708 nM (active). For `N#Cc1nc(N(c2ccccc2)c2ccccc2)nc(-n2cccc2)n1`, the Potency was 2.51 µM (active). `Cc1ccccc1OCC(=O)NCC(=O)OCc1cccc2ccccc12` was tested, and the activity change, negative = inhibition was -2.79%. In the case of `Cc1oc(=O)c(NC(=O)c2cccc(Cl)c2)cc1C(=O)c1ccccc1`, the activity change, negative = inhibition is reported as -24.6%. In the case of `CCCCNC(=O)c1ccc2nc(-c3ccco3)c(-c3ccco3)nc2c1`, the Potency is reported as 7.94 µM (active). `Cc1ccc2[nH]c(=O)c(CN(Cc3cccs3)Cc3nnnn3Cc3ccco3)cc2c1` showed an activity change, negative = inhibition of -23%. With `Cc1ccc(C(=O)COC(=O)CNC(=O)COc2ccccc2C)cc1C` the Potency was 14.1 µM (active). `O=C(COC(=O)CNS(=O)(=O)c1ccc(F)c(F)c1F)Nc1ccc(OC(F)F)cc1` showed an activity change, negative = inhibition of -11.4%. `Cc1ccc(S(=O)(=O)NC(N)=NCCC[C@@H](NC(=O)CNC(=O)c2ccccc2)C(=O)Nc2cc(C(F)(F)F)ccc2Cl)cc1` was tested, and the activity change, negative = inhibition was -20%. In the case of `CC1CN(c2oc(-c3cccs3)nc2C#N)CC(C)O1` (stereo not given), the activity change, negative = inhibition is reported as -79.4%. Work on `Cc1ccc(C(=O)NCCn2c(N)c(C#N)c3nc4ccccc4nc32)cc1` yielded an activity change, negative = inhibition of -28.5%. Work on `O=c1oc2ccccc2cc1-c1csc(Cc2nc(-c3ccc(Br)cc3)cs2)n1` yielded an activity change, negative = inhibition of 1.72%. In the case of `COc1ccc(NS(=O)(=O)c2cc(NC(=O)/C=C/c3ccccc3OC)ccc2N2CCCCC2)cc1`, the activity change, negative = inhibition is reported as 2.33%. With `O=c1c2ccccc2sc2nc(C3CCCCC3)n(Cc3ccco3)c(=O)c12` the Potency was 25.1 µM (active). `Cc1nc2cc(-c3ccccc3)nn2c(C)c1CCC(=O)N1CCN(c2ccccc2)CC1` gave an activity change, negative = inhibition of -13%. For `O=C(N[C@@H](Cc1ccccc1)C(=O)CCl)OCc1ccccc1`, the Potency was 0.447 µM (active). For `NC(=S)n1[nH]c(-c2ccc([N+](=O)[O-])cc2)c(N=Nc2ccc(O)cc2)c1=O`, the activity change, negative = inhibition was -8%. For `CC(C)CC(OC(=O)CNC(=O)c1ccccc1)C(=O)Nc1cc(C(F)(F)F)ccc1Cl` (stereo not given), the Potency was 7.94 µM (active). Work on `N#Cc1nc(Nc2ccc(C(F)(F)F)cc2)nc(NC2CCCC2)n1` yielded an activity change, negative = inhibition of 2.22%. `COc1ccc(-c2nnc(NC(=O)c3ccc(S(=O)(=O)N4CCCc5ccccc54)cc3)o2)cc1` was tested, and the activity change, negative = inhibition was -17.1%. `O=C(Nc1ccc(O)c(-c2nc3ccccc3o2)c1)C1(c2ccc([N+](=O)[O-])cc2)CCCC1` showed an activity change, negative = inhibition of -1.92%. Compound `Cc1ccc2[nH]c(=O)c(CN(CCCO)Cc3nnnn3Cc3ccco3)cc2c1` has an activity change, negative = inhibition of -4.63%. `Cc1ccccc1OCC(=O)NCC(=O)OCc1ccc2ccccc2c1` was tested, and the activity change, negative = inhibition was -17.8%. In the case of `Cc1ccc(C(=O)Oc2oc(-c3ccco3)nc2C=Nc2ccc(Cl)cc2)cc1`, the Potency is reported as 11.2 µM (active). For `CCCCNC(=O)C(CC)n1c(SCc2cccc(F)c2)nc2ccncc21` (stereo not given), the activity change, negative = inhibition was -13.4%. `O=C(NCc1nnc(C(=O)Nc2ccc(C(F)(F)F)cc2Cl)o1)c1ccccc1` gave an activity change, negative = inhibition of -7.13%. For `N#Cc1nc(N)nc(N(c2ccccc2)c2ccccc2)n1`, the Potency was 3.55 µM (active) and 3.16 µM (active). Work on `CC(C)(C)OC(=O)NCc1nnc(-c2cc3ccccc3[nH]2)s1` yielded an activity change, negative = inhibition of -12.9%. With `Cn1nc(-c2ccc(F)cc2)nc2c(=O)n(C)c(=O)nc1-2` the Potency was 0.631 µM (active). In the case of `CCCNC(=O)Cn1c(SCc2ccccc2C)nc2ccncc21`, the activity change, negative = inhibition is reported as -2.3%. `CC(C)(C)c1ccc(Nc2nc(C#N)nc(NC3CCCC3)n2)cc1` was tested, and the Potency was 3.55 µM (active). `c1ccc(CN(Cc2ccccc2)Cc2nnc(-c3cc4ccccc4[nH]3)o2)cc1` gave an activity change, negative = inhibition of -7.39%.
